# Source: PubChem
# Only some compounds are listed: those with a hit (about 6.7% of all), similar ones and a draw of the others.
# Pf Dd2 inh = inhibitors of Plasmodium falciparum Dd2 growth. P. falciparum Dd2 growth, SYBR Green, 72 h; hits give low values. activity change, % at 10 µM. 94,000 compounds, 2.3% hits. AID 1159554; in the data active means activity change below about -80%; inconclusive means no clear call, values can overlap the other calls
# C diff HTS = inhibitors of Clostridium difficile growth | Clostridium difficile clinical isolate growth, OD600, 24 h; hits give low values | growth activity, negative = inhibition, % at 16 µg/mL (by protocol) | 86,000 compounds, 0.25% hits | AID 1259249;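 active means mean growth activity at or below -80% and every replicate also at or below -80%; inconclusive means mean at or below -80% but some replicate above -80%; inactive means mean growth activity above -80%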
# T cruzi growth-1 = T. cruzi proliferation inhibition; T. cruzi beta-gal in NIH3T3, GalScreen luminescence, 90 h; inhibition, % at 8.34 µM; 77,000 compounds, 5.9% hits; AID 624255;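 active means mean inhibition above about 93%, with at least 55% of replicates each passing it, limit read from the data, passing the limit was not always enough; inconclusive means only one of those two conditions holds; inactive means neither condition holds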
# T cruzi growth-2 = inhibitors of T. cruzi proliferation; shares compounds with T cruzi growth-1; T. cruzi beta-gal in NIH3T3, GalScreen luminescence, 90 h; inhibition, % at 8.35 µM; 5,600 compounds, 72% hits;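 active means mean replicate inhibition above about 95% and at least 55% of replicates individually reaching it, limit read from the data; inconclusive means only one of the two criteria is met; inactive means neither criterion is met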
# T cruzi growth-3 = Trypanosoma cruzi proliferation inhibition. 5,600 compounds, 21% hits. shares compounds with T cruzi growth-1. inhibition, % at 2.09 µM. T. cruzi beta-gal in NIH3T3, GalScreen luminescence, 90 h;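 active means mean inhibition above about 95%, with at least 55% of replicates also reaching it, limit read from the data; inconclusive means meets just one of the two conditions; inactive means meets neither condition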
# 3T3 cytotox = cytotoxicity in mouse NIH/3T3 fibroblasts | shares compounds with T cruzi growth-1 | NIH/3T3 viability, CellTiter-Glo ATP luminescence, 90 h | cytotoxicity (signal decrease), % at 8.35 µM | 5,600 compounds, 14% hits;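 active means mean signal decrease across replicates above about 35% based on untreated-well scatter, with enough replicates individually passing, limit read from the data; inconclusive means no rule stated though some were filed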
# 3T3 cytotox 2 = NIH/3T3 (mouse) viability loss. shares compounds with T cruzi growth-1. NIH/3T3 viability, CellTiter-Glo ATP luminescence, 90 h. inhibition, % at 24.9 µM. 5,600 compounds, 56% hits;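 active means mean loss of cell viability signal at or above a set limit, and enough replicates individually reaching it; inconclusive means meets only the mean limit or only the replicate share; inactive means meets neither condition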
# Numbers stand for hits; i = inactive; ? = inconclusive; nt = no result given.
SMILES,Pf Dd2 inh,C diff HTS,T cruzi growth-1,T cruzi growth-2,T cruzi growth-3,3T3 cytotox,3T3 cytotox 2
C[C@H](CO)N1C[C@H](C)[C@@H](CN(C)Cc2ccccc2)OCCCC[C@H](C)Oc2ccc(NC(=O)Nc3ccc(C(F)(F)F)cc3)cc2C1=O,i,i,i,nt,nt,nt,nt
COc1ccccc1CN1[C@@H]2Cn3c(ccc(C4=CCCC4)c3=O)[C@H]1[C@@H](C(=O)N(C)C)[C@@H]2CO,nt,i,i,nt,nt,nt,nt
COc1ccc(CN(C)C[C@@H]2OCCCC[C@H](C)Oc3ccc(NS(=O)(=O)c4ccc(Cl)cc4)cc3C(=O)N([C@H](C)CO)C[C@H]2C)cc1,i,i,?,97.2,110.2,i,103.3
CCNC(=O)Nc1ccc2c(c1)C(=O)N(C)[C@H]1CC[C@H](CC(=O)NCc3cccc(F)c3)O[C@H]1CO2,i,i,i,nt,nt,nt,nt
O=C(NC1CCCC1)N1CCCCN2[C@H](C1)[C@H](c1ccc(/C=C/c3ccccc3)cc1)[C@@H]2CO,i,i,104,104,i,i,105
C[C@@H]1CCCCO[C@H](CN(C)C(=O)c2ccccc2)[C@H](C)CN([C@@H](C)CO)C(=O)c2cc(NS(=O)(=O)c3cn(C)cn3)ccc2O1,i,nt,i,nt,nt,nt,nt
COc1ccc(S(=O)(=O)N2CCCCN3[C@@H](CO)[C@H](c4ccc(C5=CCCC5)cc4)[C@@H]3C2)cc1,i,i,?,104,i,i,104
C[C@H](CO)N1C[C@H](C)[C@@H](CN(C)C(=O)Nc2ccc3c(c2)OCO3)Oc2c(NC(=O)c3nc4ccccc4s3)cccc2C1=O,i,nt,i,nt,nt,nt,nt
C/C=C/c1ccc2c(c1)O[C@H](CN(C)C(=O)Nc1ccc(C(F)(F)F)cc1)[C@H](C)CN([C@@H](C)CO)S2(=O)=O,i,i,?,99,i,46,69
COc1ccccc1-c1cnc2c(c1)C(=O)N([C@@H](C)CO)C[C@@H](C)[C@@H](CN(C)C(C)=O)O2,i,i,i,nt,nt,nt,nt
C[C@H](CO)N1C[C@H](C)[C@@H](CN(C)C(=O)C2CC2)Oc2cc(C#CCN(C)C)ccc2S1(=O)=O,i,i,100.0,107.3,i,i,i
COc1ccc2c3c([nH]c2c1)[C@@H](CO)N(S(=O)(=O)c1ccccc1)CC31CCN(C)CC1,i,i,nt,nt,nt,nt,nt
C[C@@H]1CCCCO[C@H](CN(C)S(=O)(=O)c2ccc(F)cc2)[C@@H](C)CN([C@H](C)CO)C(=O)c2cc(NC(=O)C3CCCCC3)ccc2O1,i,i,i,nt,nt,nt,nt
CCCNC(=O)[C@H]1[C@H](CO)[C@H]2Cn3c(ccc(C4=CCCCC4)c3=O)[C@H]2N1Cc1ccccc1F,i,i,102.5,106.4,i,i,?
CO[C@H]1CN(C)C(=O)c2ccc(NC(C)=O)cc2OC[C@@H](C)N(C(=O)Cc2ccccn2)C[C@H]1C,i,nt,i,nt,nt,nt,nt
COc1ccc(NC(=O)Nc2ccc3c(c2)C(=O)N([C@H](C)CO)C[C@H](C)[C@H](CN(C)C(=O)Nc2ccc4c(c2)OCO4)OCCCC[C@H](C)O3)cc1,i,i,?,111,i,i,i
COc1ccc(NC(=O)Nc2ccc3c(c2)C(=O)N([C@H](C)CO)C[C@H](C)[C@@H](CN(C)Cc2ccc(C(F)(F)F)cc2)OCCCC[C@H](C)O3)cc1,i,i,i,nt,nt,nt,nt
COc1ccc(S(=O)(=O)Nc2ccc3c(c2)CC(=O)N([C@H](C)CO)C[C@@H](C)[C@H](CN(C)Cc2ccccc2)O3)cc1,i,i,104,109,99,i,i
O=C(C[C@H]1C[C@H]2c3cc(NC(=O)Nc4ccc(F)cc4)ccc3O[C@H]2[C@H](CO)O1)NC1CCCCC1,i,i,i,nt,nt,nt,nt
Cc1ccc(S(=O)(=O)Nc2ccc3c(c2)C(=O)N([C@H](C)CO)C[C@H](C)[C@H](CN(C)C(=O)C2CCCCC2)OCCCC[C@H](C)O3)cc1,i,i,i,nt,nt,nt,nt
C[C@@H]1CCCCO[C@@H](CN(C)S(=O)(=O)c2ccc(Cl)cc2)[C@H](C)CN([C@H](C)CO)C(=O)c2cc(NC(=O)Cc3ccccc3)ccc2O1,i,i,116,105,103,i,i
CCC(=O)Nc1ccc2c(c1)C(=O)N(C)C[C@@H](OC)[C@H](C)CN(C(=O)COC)[C@@H](C)CO2,i,nt,nt,nt,nt,nt,nt
COc1ccc(S(=O)(=O)N(C)C[C@@H]2OCc3cnnn3CCCC(=O)N([C@H](C)CO)C[C@H]2C)cc1,i,i,i,nt,nt,nt,nt
C[C@@H]1CCCCO[C@@H](CN(C)S(=O)(=O)c2ccc(F)cc2)[C@@H](C)CN([C@@H](C)CO)C(=O)c2cc(NS(=O)(=O)c3ccccc3)ccc2O1,i,i,i,nt,nt,nt,nt
C[C@@H]1CCCCO[C@H](CN(C)Cc2ccncc2)[C@H](C)CN([C@@H](C)CO)C(=O)c2cc(NC(=O)Nc3cccc4ccccc34)ccc2O1,i,i,i,nt,nt,nt,nt
Cc1ccc(S(=O)(=O)N(C)C[C@H]2Oc3cc(Br)ccc3S(=O)(=O)N([C@@H](C)CO)C[C@H]2C)cc1,i,i,nt,nt,nt,nt,nt
